From PMC11062922 (Nature Chemical Biology, 2023)
Where two headings read alike, the source gives them in different places.

Experiments:
[1] = tested on: AAK1; parameters: species or system human, MV4-11 + K-562 + COLO205 + SK-N-BE2 + OVCAR-8; conditions: read-out: apparent Kd, n = 1
[2] = tested on: BMP2K; parameters: species or system human, MV4-11 + K-562 + COLO205 + SK-N-BE2 + OVCAR-8; conditions: read-out: apparent Kd, n = 1
[3] = tested on: CLK1; parameters: species or system human, MV4-11 + K-562 + COLO205 + SK-N-BE2 + OVCAR-8; conditions: read-out: apparent Kd; compound concentrations:100 nM and 1000 nM (sheet 'Samples'); n = 1
[4] = tested on: CSNK2A1;CSNK2A3; parameters: species or system human, MV4-11 + K-562 + COLO205 + SK-N-BE2 + OVCAR-8; conditions: read-out: apparent Kd, n = 1
[5] = tested on: CSNK2A2; parameters: species or system human, MV4-11 + K-562 + COLO205 + SK-N-BE2 + OVCAR-8; conditions: read-out: apparent Kd, n = 1
[6] = tested on: FLT4; parameters: species or system human, MV4-11 + K-562 + COLO205 + SK-N-BE2 + OVCAR-8; conditions: read-out: apparent Kd; compound concentrations:100 nM and 1000 nM (sheet 'Samples'); n = 1
[7] = tested on: GAK; parameters: species or system human, MV4-11 + K-562 + COLO205 + SK-N-BE2 + OVCAR-8; conditions: read-out: apparent Kd, n = 1
[8] = tested on: GSK3A; parameters: species or system human, MV4-11 + K-562 + COLO205 + SK-N-BE2 + OVCAR-8; conditions: read-out: apparent Kd, n = 1
[9] = tested on: GSK3B; parameters: species or system human, MV4-11 + K-562 + COLO205 + SK-N-BE2 + OVCAR-8; conditions: read-out: apparent Kd, n = 1
[10] = tested on: PAK4; parameters: species or system human, MV4-11 + K-562 + COLO205 + SK-N-BE2 + OVCAR-8; conditions: read-out: apparent Kd, n = 1
[11] = tested on: PKN3; parameters: species or system human, MV4-11 + K-562 + COLO205 + SK-N-BE2 + OVCAR-8; conditions: read-out: apparent Kd; compound concentrations:100 nM and 1000 nM (sheet 'Samples'); n = 1
[12] = tested on: PRKAG1; parameters: species or system human, MV4-11 + K-562 + COLO205 + SK-N-BE2 + OVCAR-8; conditions: read-out: apparent Kd; compound concentrations:100 nM and 1000 nM (sheet 'Samples'); n = 1
[13] = target: Q6ZSR9 (human, UniProt Q6ZSR9); parameters: species or system MV4-11 + K-562 + COLO205 + SK-N-BE2 + OVCAR-8; conditions: read-out: apparent Kd, n = 1
Q6ZSR9, sequence (Q6ZSR9 whole entry, looked up): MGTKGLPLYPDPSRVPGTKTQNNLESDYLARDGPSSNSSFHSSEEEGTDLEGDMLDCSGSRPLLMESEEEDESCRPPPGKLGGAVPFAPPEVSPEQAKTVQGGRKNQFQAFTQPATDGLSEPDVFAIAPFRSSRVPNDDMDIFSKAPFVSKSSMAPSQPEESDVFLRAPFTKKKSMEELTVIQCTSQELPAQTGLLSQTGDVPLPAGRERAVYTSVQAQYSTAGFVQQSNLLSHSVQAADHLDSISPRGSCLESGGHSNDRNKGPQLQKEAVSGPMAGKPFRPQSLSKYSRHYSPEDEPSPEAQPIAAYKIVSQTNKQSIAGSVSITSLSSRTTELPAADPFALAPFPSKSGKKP

[14] = tested on: RET; parameters: species or system human, MV4-11 + K-562 + COLO205 + SK-N-BE2 + OVCAR-8; conditions: read-out: apparent Kd, n = 1
[15] = tested on: SIK2; parameters: species or system human, MV4-11 + K-562 + COLO205 + SK-N-BE2 + OVCAR-8; conditions: read-out: apparent Kd, n = 1
[16] = tested on: MELK; parameters: species or system human, MV4-11 + K-562 + COLO205 + SK-N-BE2 + OVCAR-8; conditions: read-out: apparent Kd, n = 1
[17] = tested on: NUAK1; parameters: species or system human, MV4-11 + K-562 + COLO205 + SK-N-BE2 + OVCAR-8; conditions: read-out: apparent Kd; compound concentrations: 100 nM and 1000 nM (sheet 'Samples'), CATDS: 0.165743265872908; n = 1
[18] = tested on: PKN1; parameters: species or system human, MV4-11 + K-562 + COLO205 + SK-N-BE2 + OVCAR-8; conditions: read-out: apparent Kd; compound concentrations:100 nM and 1000 nM (sheet 'Samples'); n = 1
[19] = compound concentrations:100 nM and 1000 nM (sheet 'Samples')

SMILES: CC(=O)N[C@@H](Cc1ccc(OP(=O)(O)O)cc1)C(=O)N[C@H]1CCC(=O)N2CCC[C@@H](C(=O)NCc3ccc(Cl)cc3)N2C1=O [RO0325308-000]
- potency estimated from few doses [1, 19]: 737 nM
- potency estimated from few doses [2, 19]: 1480 nM
- potency estimated from few doses [3]: 60.4 nM
- potency estimated from few doses [4, 19]: 1430 nM
- potency estimated from few doses [5, 19]: 1780 nM
- potency estimated from few doses [6]: 28.4 nM
- potency estimated from few doses [7, 19]: 59.4 nM
- potency estimated from few doses [8, 19]: 59 nM
- potency estimated from few doses [9, 19]: 60.7 nM
- potency estimated from few doses [10, 19]: 1170 nM
- potency estimated from few doses [11]: 152 nM
- potency estimated from few doses [12]: 523 nM
- potency estimated from few doses [13, 19]: 1030 nM
- potency estimated from few doses [14, 19]: 876 nM
- potency estimated from few doses [15, 19]: 943 nM

SMILES: CNCC#Cc1c(F)ccc2c1/C(=C/c1[nH]ccc1OC)C(=O)N2.Cl [RO0281601-001]
- potency estimated from few doses ([1]; compound concentrations: 100 nM and 1000 nM (sheet 'Samples'), CATDS: 7.8599709029845199E-2): 81.9 nM
- potency estimated from few doses ([2]; compound concentrations: 100 nM and 1000 nM (sheet 'Samples'), CATDS: 0.12287640268831): 36.8 nM
- potency estimated from few doses ([4]; compound concentrations: 100 nM and 1000 nM (sheet 'Samples'), CATDS: 2.36611103564075E-2): 1450 nM
- potency estimated from few doses ([5]; compound concentrations: 100 nM and 1000 nM (sheet 'Samples'), CATDS: 2.8196939656964501E-2): 832 nM
- potency estimated from few doses ([7]; compound concentrations: 100 nM and 1000 nM (sheet 'Samples'), CATDS: 2.4779459392996701E-2): 1240 nM
- potency estimated from few doses ([8]; compound concentrations: 100 nM and 1000 nM (sheet 'Samples'), CATDS: 3.3017253821498199E-2): 543 nM
- potency estimated from few doses ([9]; compound concentrations: 100 nM and 1000 nM (sheet 'Samples'), CATDS: 2.9733635165772199E-2): 717 nM
- potency estimated from few doses ([16]; compound concentrations: 100 nM and 1000 nM (sheet 'Samples'), CATDS: 2.1569826245294601E-2): 2070 nM
- potency estimated from few doses [17]: 22.7 nM
- potency estimated from few doses ([10]; compound concentrations: 100 nM and 1000 nM (sheet 'Samples'), CATDS: 2.65611791576283E-2): 993 nM
- potency estimated from few doses ([13]; compound concentrations: 100 nM and 1000 nM (sheet 'Samples'), CATDS: 7.9611520405697994E-2): 79.9 nM
- potency estimated from few doses ([14]; compound concentrations: 100 nM and 1000 nM (sheet 'Samples'), CATDS: 3.1274331482211301E-2): 625 nM
- potency estimated from few doses ([15]; compound concentrations: 100 nM and 1000 nM (sheet 'Samples'), CATDS: 2.5744963506260699E-2): 1090 nM

SMILES: CCn1c(-c2nonc2N)nc2c(C#CC(C)(C)O)nc(O[C@@H](CN)c3ccccc3)cc21.O=C(O)C(F)(F)F [GSK1007102B]
- potency estimated from few doses [1, 19]: 67.3 nM
- potency estimated from few doses [2, 19]: 355 nM
- potency estimated from few doses [8, 19]: 46.1 nM
- potency estimated from few doses [9, 19]: 40.5 nM
- potency estimated from few doses [16, 19]: 1040 nM
- potency estimated from few doses [10, 19]: 39.8 nM
- potency estimated from few doses [18]: 37.6 nM
- potency estimated from few doses [11]: 2.06 nM
- potency estimated from few doses [12]: 765 nM
- potency estimated from few doses [13, 19]: 111 nM
- potency estimated from few doses [14, 19]: 1250 nM
